# “And” between values parts separate entries of the source, which are not always exact repeats. Identical values can stand only once. Screen size: about 5,500 compounds; about 2,000 (36%) were called active. Roughly 18% stayed inconclusive and do not appear here. Rule as the data show it: active = normalized growth mostly below about 0.91 (no sharp cut-off); inconclusive = no clear call, values can overlap the other calls; inactive = mostly above about 0.92. Some of the results follow.
# Assay: chemical genetic growth profiling, strain panel (AID 1159580);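 also: tested at 20 µM; growth read once vehicle control cultures reached saturation at 30 °C; 1 = growth at the plate median or of vehicle wells; lower values mean less growth of the strain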
# Settings: S. cerevisiae deletion strains, growth OD
smiles,measurement,setting,value
CN(C)c1ccc(C(=C2C=CC(=[N+](C)C)C=C2)c2ccc(N(C)C)cc2)cc1,normalized growth,"locus YAL013W, strain DEP1, stronger effect = lower value",0.362 (active)
same,normalized growth,"locus YAL021C, strain ccr4, stronger effect = lower value",0.479 (active)
same,normalized growth,"locus YAL026C, strain drs2, stronger effect = lower value",0.563 (active)
same,normalized growth,"locus YAL030W, strain snc1, stronger effect = lower value",0.453 (active)
same,normalized growth,"locus YBL061C, strain skt5, stronger effect = lower value",0.535 (active)
same,normalized growth,"locus YBR009C, strain hhf1, stronger effect = lower value",0.486 (active)
same,normalized growth,"locus YBR021W, strain FUR4, stronger effect = lower value",0.603 (active)
same,normalized growth,"locus YBR023C, strain chs3, stronger effect = lower value",0.506 (active)
same,normalized growth,"locus YBR171W, strain sec66, stronger effect = lower value",0.717 (active)
same,normalized growth,"locus YBR229C, strain ROT2, stronger effect = lower value",0.353 (active)
same,normalized growth,"locus YBR231C, strain swc5, stronger effect = lower value",0.551 (active)
same,normalized growth,"locus YBR279W, strain paf1, stronger effect = lower value",0.463 (active)
same,normalized growth,"locus YCL011C, strain gbp2, stronger effect = lower value",0.524 (active)
same,normalized growth,"locus YCL016C, strain dcc1, stronger effect = lower value",0.473 (active)
same,normalized growth,"locus YCL029C, strain bik1, stronger effect = lower value",0.507 (active)
same,normalized growth,"locus YCL069W, strain vba3, stronger effect = lower value",0.57 (active)
same,normalized growth,"locus YCR088W, strain abp1, stronger effect = lower value",0.563 (active)
same,normalized growth,"locus YDL005C, strain med2, stronger effect = lower value",0.67 (active)
same,normalized growth,"locus YDL035C, strain GPR1, stronger effect = lower value",0.317 (active)
same,normalized growth,"locus YDL040C, strain nat1, stronger effect = lower value",0.48 (active)
same,normalized growth,"locus YDL074C, strain BRE1, stronger effect = lower value",0.492 (active)
same,normalized growth,"locus YDL101C, strain DUN1, stronger effect = lower value",0.397 (active)
same,normalized growth,"locus YDL185W, strain tfp1, stronger effect = lower value",0.433 (active)
same,normalized growth,"locus YDL192W, strain arf1, stronger effect = lower value",0.462 (active)
same,normalized growth,"locus YDR001C, strain nth1, stronger effect = lower value",0.562 (active)
same,normalized growth,"locus YDR069C, strain doa4, stronger effect = lower value",0.61 (active)
same,normalized growth,"locus YDR101C, strain arx1, stronger effect = lower value",0.486 (active)
same,normalized growth,"locus YDR137W, strain rgp1, stronger effect = lower value",0.77 (active)
same,normalized growth,"locus YDR159W, strain sac3, stronger effect = lower value",0.75 (active)
same,normalized growth,"locus YDR162C, strain NBP2, stronger effect = lower value",0.316 (active)
same,normalized growth,"locus YDR195W, strain ref2",1.06 (inactive)
same,normalized growth,"locus YDR297W, strain sur2, stronger effect = lower value",0.537 (active)
same,normalized growth,"locus YDR318W, strain mcm21, stronger effect = lower value",0.487 (active)
same,normalized growth,"locus YDR334W, strain swr1, stronger effect = lower value",0.578 (active)
same,normalized growth,"locus YDR335W, strain msn5, stronger effect = lower value",0.577 (active)
same,normalized growth,"locus YDR388W, stronger effect = lower value",0.435 (active)
same,normalized growth,"locus YDR392W, strain spt3, stronger effect = lower value",0.658 (active)
same,normalized growth,"locus YDR502C, strain sam2, stronger effect = lower value",0.534 (active)
same,normalized growth,"locus YEL003W, strain gim4, stronger effect = lower value",0.547 (active)
same,normalized growth,"locus YEL037C, strain rad23, stronger effect = lower value",0.565 (active)
same,normalized growth,"locus YEL061C, strain CIN8 (second series), stronger effect = lower value",0.569 (active)
same,normalized growth,"locus YEL061C, strain CIN8, stronger effect = lower value",0.347 (active)
same,normalized growth,"locus YER015W, strain faa2, stronger effect = lower value",0.574 (active)
same,normalized growth,"locus YER016W, strain bim1, stronger effect = lower value",0.494 (active)
same,normalized growth,"locus YER110C, stronger effect = lower value",0.586 (active)
same,normalized growth,"locus YER111C, strain swi4, stronger effect = lower value",0.744 (active)
same,normalized growth,"locus YER155C, strain BEM2 (second series), stronger effect = lower value",0.826 (active)
same,normalized growth,"locus YER155C, strain BEM2, stronger effect = lower value",0.411 (active)
same,normalized growth,"locus YER167W, strain BCK2, stronger effect = lower value",0.334 (active)
same,normalized growth,"locus YFR010W, strain ubp6, stronger effect = lower value",0.614 (active)
same,normalized growth,"locus YGL078C, strain dbp3, stronger effect = lower value",0.493 (active)
same,normalized growth,"locus YGL086W, strain mad1, stronger effect = lower value",0.406 (active)
same,normalized growth,"locus YGL167C, strain pmr1, stronger effect = lower value",0.59 (active)
same,normalized growth,"locus YGL173C, strain kem1, stronger effect = lower value",0.637 (active)
same,normalized growth,"locus YGL227W, strain vid30, stronger effect = lower value",0.561 (active)
same,normalized growth,"locus YGL240W, strain doc1, stronger effect = lower value",0.618 (active)
same,normalized growth,"locus YGL248W, strain PDE1, stronger effect = lower value",0.345 (active)
same,normalized growth,"locus YGL253W, strain hxk2, stronger effect = lower value",0.465 (active)
same,normalized growth,"locus YGR078C, strain PAC10, stronger effect = lower value",0.321 (active)
same,normalized growth,"locus YGR135W, strain pre9, stronger effect = lower value",0.509 (active)
same,normalized growth,"locus YGR229C, strain SMI1, stronger effect = lower value",0.363 (active)
same,normalized growth,"locus YGR252W, strain gcn5, stronger effect = lower value",1.33 [resistant] (active)
same,normalized growth,"locus YHR013C, strain ard1, stronger effect = lower value",0.747 (active)
same,normalized growth,"locus YHR027C, strain rpn1, stronger effect = lower value",0.525 (active)
same,normalized growth,"locus YHR030C, strain SLT2, stronger effect = lower value",0.364 (active) and 1.08 (inactive)
same,normalized growth,"locus YHR079C, strain IRE1 (second series), stronger effect = lower value",0.476 (active)
same,normalized growth,"locus YHR079C, strain IRE1, stronger effect = lower value",1.26 [resistant] (active)
same,normalized growth,"locus YHR094C, strain hxt1, stronger effect = lower value",0.455 (active)
same,normalized growth,"locus YHR129C, strain ARP1, stronger effect = lower value",0.366 (active)
same,normalized growth,"locus YHR142W, strain chs7, stronger effect = lower value",0.638 (active)
same,normalized growth,"locus YHR200W, strain rpn10, stronger effect = lower value",0.459 (active)
same,normalized growth,"locus YIL066C, strain RNR3, stronger effect = lower value",0.346 (active)
same,normalized growth,"locus YIL073C, strain SPO22, stronger effect = lower value",0.67 (active)
same,normalized growth,"locus YIL125W, strain kgd1, stronger effect = lower value",0.505 (active)
same,normalized growth,"locus YIR030C, strain dcg1, stronger effect = lower value",0.493 (active)
same,normalized growth,"locus YJL092W, strain hpr5, stronger effect = lower value",0.548 (active)
same,normalized growth,"locus YJL095W, strain BCK1 (second series), stronger effect = lower value",0.525 (active)
same,normalized growth,"locus YJL095W, strain BCK1, stronger effect = lower value",0.406 (active) and 1.08 (inactive)
same,normalized growth,"locus YJL115W, strain asf1, stronger effect = lower value",0.651 (active)
same,normalized growth,"locus YJL129C, strain trk1, stronger effect = lower value",0.795 (active)
same,normalized growth,"locus YJL134W, strain LCB3, stronger effect = lower value",0.349 (active)
same,normalized growth,"locus YJL154C, strain vps35, stronger effect = lower value",0.551 (active)
same,normalized growth,"locus YJL164C, strain tpk1, stronger effect = lower value",0.548 (active)
same,normalized growth,"locus YJL166W, strain qcr8, stronger effect = lower value",0.478 (active)
same,normalized growth,"locus YJL168C, strain set2, stronger effect = lower value",0.448 (active)
same,normalized growth,"locus YJL187C, strain SWE1 (second series), stronger effect = lower value",0.333 (active)
same,normalized growth,"locus YJL187C, strain SWE1, stronger effect = lower value",0.521 (active)
